Where a name gives a salt, the structure may show the parent alone.
What was measured:
Test in all cases: Euclidean distance of Cell Painting phenotypic profile (signed KS, 77 features) to DMSO centroid (dimensionless distance); 5 or 10 uM (library dependent); higher = stronger phenotypic change vs DMSO (phenoactivity)
Conditions in all cases: 48 h
[1] = tested on: 786-O
Procedure, shortened: (§1)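 Stained cells were imaged confocally at 20X with 9 fields per well, after 48 h of exposure to library compounds at 10 or 5 uM (set by library; 0.1% DMSO final). The cells were five cancer lines and a healthy fibroblast line. From the images, Harmony extracted 77 features, each expressed as a signed Kolmogorov-Smirnov statistic relative to same-plate vehicle wells. Phenoactivity is measured as Euclidean distance to the median vehicle profile, using plate-position-corrected, correlation-weighted profiles averaged across replicates at the top dose.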

[2] = tested on: A549
Procedure, shortened: as §1

[3] = tested on: DU145
Procedure, shortened: as §1

[4] = tested on: FB
Procedure, shortened: as §1

[5] = tested on: HEPG2
Procedure, shortened: as §1

[6] = tested on: OVCAR4
Procedure, shortened: as §1

Structure (SMILES) | Euclidean distance [1] | Euclidean distance [2] | Euclidean distance [3] | Euclidean distance [4] | Euclidean distance [5] | Euclidean distance [6]
O=C(/C=C/c1cccc(S(=O)(=O)Nc2ccccc2)c1)NO [Belinostat (PXD101)] | 1.71 | 2.39 | 2.38 | 1.82 | 1.99 | 1.12
CCOC(=O)C1=C[C@]2(CC)CCCN3CCc4c(n1c1ccccc41)[C@@H]32 [Vinpocetine] | 1.12 | 0.68 | 0.699 | 0.994 | 0.98 | 1.81
Cc1cccc(C)c1N(CC(=O)Nc1ccc(-c2ncon2)cc1)C(=O)C1CCS(=O)(=O)CC1 [Amenamevir] | 1.07 | 0.772 | 0.783 | 1.3 | 0.5 | 1.2
COc1ccc2cc3[n+](cc2c1OC)CCc1cc2c(cc1-3)OCO2 [Berberine Sulfate] | 1.66 | 2.46 | 1.4 | 2.36 | 1.68 | 2.08
CN1[C@@H]2CC[C@H]1C[C@@H](OC(=O)c1c[nH]c3ccccc13)C2 [Tropisetron] | 1.17 | 1.76 | 1.05 | 1.46 | 1.1 | 1.17
COc1cccc(Nc2c(C(N)=O)cnc3c(C)cc(S(=O)(=O)c4cccc(C(=O)N(C)C)c4)cc23)c1 | 1.2 | 0.89 | 1.05 | 1.95 | 1.19 | 1.48
CC(/C=C1\SC(=S)N(CC(=O)O)C1=O)=C\c1ccccc1 [Epalrestat] | 1.29 | 1.2 | 0.915 | 1.45 | 0.723 | 0.848
O=c1ccc2ccc(OCCCCN3CCN(c4cccc5sccc45)CC3)cc2[nH]1 [Brexpiprazole] | 1.47 | 1.82 | 2.84 | 1.52 | 2.28 | 1.15
COC(=O)[C@H]1[C@H]2C[C@@H]3c4[nH]c5cc(OC)ccc5c4CCN3C[C@H]2C[C@@H](OC(=O)c2cc(OC)c(OC)c(OC)c2)[C@@H]1OC [Reserpine] | 1.54 | 1.58 | 1.94 | 1.51 | 0.642 | 1.29
Cc1nc(C#Cc2ccnc(Cl)c2)c(C)n1-c1ccc(OC(F)(F)F)cc1 | 0.836 | 0.736 | 0.706 | 0.731 | 0.904 | 1.2
CC1=Nc2ccc(Cl)cc2S(=O)(=O)N1 [Diazoxide] | 1.25 | 0.782 | 1.19 | 1.21 | 1.01 | 1.25
c1ccc2c(CC3=NCCN3)cccc2c1 [Naphazoline HCl] | 1.23 | 0.672 | 1.11 | 0.693 | 0.599 | 0.531
N[C@@H](Cc1cc(I)c(Oc2ccc(O)c(I)c2)c(I)c1)C(=O)O [Liothyronine Sodium] | 0.896 | 0.796 | 0.838 | 1.56 | 1.41 | 0.927
CN(C)C(=O)[C@H](O)[C@H](Cc1ccccc1)NC(=O)c1cc2cc(Cl)ccc2[nH]1 | 0.476 | 0.757 | 0.712 | 1.01 | 1.05 | 0.908
O=C(/C=C\n1cnc(-c2cc(C(F)(F)F)cc(C(F)(F)F)c2)n1)N1CC(F)(F)C1 | 3.83 | 3.69 | 3.2 | 2.48 | 3.62 | 4
CN(C)c1cc(CNCC(C)(C)C)c(O)c2c1C[C@H]1C[C@H]3[C@H](N(C)C)C(O)=C(C(N)=O)C(=O)[C@@]3(O)C(O)=C1C2=O [Omadacycline tosylate] | 1.25 | 0.879 | 1.21 | 1.14 | 0.757 | 1.46
CS(=O)(=O)c1ccc([C@@H](O)[C@@H](CO)NC(=O)C(Cl)Cl)cc1 [Thiamphenicol] | 1.41 | 0.742 | 0.68 | 1.08 | 0.983 | 1.15
Cc1cnc(C(=O)O)c[n+]1[O-] [Acipimox] | 1.86 | 0.99 | 0.959 | 0.682 | 1.59 | 0.964
OCc1ccccc1O[C@@H]1O[C@H](CO)[C@@H](O)[C@H](O)[C@H]1O [Salicin] | 1.17 | 0.655 | 0.503 | 0.638 | 0.419 | 1.21
CC(=O)O[C@H]1C[C@@]2(C)[C@@H](C[C@@H](O)[C@H]3[C@@]4(C)CC[C@@H](O)[C@@H](C)[C@@H]4CC[C@@]32C)/C1=C(\CCC=C(C)C)C(=O)O [Fusidate Sodium] | 1.27 | 0.59 | 1.88 | 1.32 | 0.533 | 1.2
Cn1cncc1[C@@](N)(c1ccc(Cl)cc1)c1ccc2c(c1)c(-c1cccc(Cl)c1)cc(=O)n2C [Tipifarnib] | 2.23 | 2.94 | 2.5 | 2.31 | 1.91 | 2.15
C[C@H](CCC(=O)O)[C@H]1CC[C@H]2[C@@H]3[C@H](O)C[C@@H]4C[C@H](O)CC[C@]4(C)[C@H]3CC[C@]12C [Chenodeoxycholic Acid] | 0.805 | 0.691 | 0.826 | 0.881 | 0.737 | 1.08
C[C@H](NC(=O)CCC(F)(F)F)C(=O)N[C@@H]1C(=O)N(CCO)c2ncccc2-c2ccccc21 | 0.859 | 0.929 | 1.3 | 0.741 | 0.66 | 1.09
CC(C(=O)O)c1cccc(C(=O)c2ccccc2)c1 (centres undefined) [Ketoprofen] | 1.28 | 0.765 | 2.29 | 0.989 | 0.77 | 1.42
